# Screening results deposited in PubChem by Columbia University Molecular Screening Center.
# Only a sample is shown.
# VCAM1 TNFa pot: TNF alpha stimulated VCAM1 expression potentiation | HUVEC TNFa-stimulated VCAM-1 immunofluorescence, high-content imaging; scaled per plate to unstimulated/TNFa-only wells | activation, % at 2 µM | actives 0.19% (n = 93,000);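 active = activation above the screen mean plus 3 SD, with well images confirming the hit on visual review, cut at about 28% in these data, passing the limit was not always enough; inconclusive = activation above that limit but images do not confirm it; inactive = activation not above that limit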;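 also: signal is the number of cytoplasmic VCAM-1 stained grains per positive cell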
# VCAM1 pot confirm: enhancers of VCAM1 induction in HUVEC – imaging, triplicate retest, confirmation | 230 tested, under 10 active | AID 1034 | HUVEC TNFa-stimulated VCAM-1 immunofluorescence imaging | shares compounds with VCAM1 TNFa pot | activation, % at 2 µM;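 active = activation above 30% in triplicate retests at 2 µM, then confirmed by visual review of the well images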;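 also: scaled per plate between unstimulated and TNFa-stimulated DMSO control wells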
# Active calls of the source: *; ? = inconclusive.
SMILES,VCAM1 TNFa pot,others
COc1cccc(N2CCN(Cc3nc(N)nc(N4CCCc5ccccc54)n3)CC2)c1,24,
COc1cccc(S(=O)(=O)Nc2ccc3sc(C)nc3c2)c1,5,
CC(C)(C)Nc1nc(NCc2cccnc2)nc(N2CCOCC2)n1,-14,
O=C(Oc1ccc(Cl)cc1N1C(=O)CCC1=O)c1ccco1,-9,
NC(=O)C1CCN(C(=O)CCSc2ccccc2)CC1,5,
CC(C)(C)NC(=O)NC(=O)COC(=O)c1cc(=O)[nH]c2ccccc12,-8,
CC(C)(C)NC(=O)CN(C(=O)Cn1nnc(-c2ccccc2F)n1)c1cccc2c1CCCC2,4,
O=C(O)c1cc2ccc3ccccc3c2oc1=O,-26,
CCc1ccccc1NC(=O)c1nnn(CC(=O)Nc2cccc(C)c2C)c1N,-4,
Cc1cc(C(=O)COC(=O)CCc2nc3ccccc3s2)c(C)n1C,0,
COc1ccccc1N(CC(=O)NCCSc1ccccc1)S(C)(=O)=O,?,VCAM1 pot confirm=-1
CCOc1ccc(N2C(=O)CSC2c2ccncc2)cc1 (stereo unspecified),-91,
COc1ccc(CN2CCCCC2C(=O)Nc2ccc(OC)c(OCC(C)C)c2)cc1OC (stereo unspecified),-97,
Cc1ccc(S(=O)(=O)NC(C)(C)CSc2nnc(N)s2)cc1,3,
COC(=O)c1ccc(Oc2nc(NC(C)C)nc(N(C)C)n2)cc1,27,
O=S(=O)(c1ccc2c(c1)nc(COc1ccc(Cl)cc1)n2CC1CCCO1)N1CCOCC1 (stereo unspecified),-5,
N=c1nc(N)nc2n1NC(c1ccc(F)cc1)=CS2,-55,
COCCNC(=O)CSc1nc2ccccc2c(=O)n1CC1CCCO1 (stereo unspecified),10,
COc1cccc(/C=C/C(=C2\C(=O)N(c3ccccc3)N=C2C)c2ccc(Br)cc2)c1OC,4,
O=C(Cn1nc(Cc2ccncc2)c2ccccc2c1=O)N1CCc2ccccc2C1,-3,
CC(NC(=O)c1ccc(Cl)cc1)c1nnc(SCc2ccc([N+](=O)[O-])cc2)n1C (stereo unspecified),-4,
CCOc1ccccc1NC(=O)C1CC2CCCC(C1)C2=O (stereo unspecified),-1,
CSc1nc(C)cc(OCC#N)n1,10,
Cc1cc(C)c(C(N)=O)c(Nc2cccc3ccccc23)n1,-1,
CCN(CCNC(=O)C1CCCN(S(=O)(=O)CC)C1)c1ccccc1 (stereo unspecified),-8,
SMILES,VCAM1 TNFa pot,others
CC1CCc2nc(NC(=O)C3CCCO3)sc2C1 (stereo unspecified),-12,
CON/C=C(\C=Nc1ccc(Cl)cc1)c1ncc(C(F)(F)F)cc1Cl,2,
CCOc1ccc2sc(NS(=O)(=O)c3ccc(OC)c(OC)c3)nc2c1,61*,VCAM1 pot confirm=-18
O=C(CSc1nnnn1-c1ccccc1Cl)Nc1ccc2c(c1)OCCO2,-2,
O=S(=O)(NCc1cc(-c2ccccc2Cl)no1)c1ccc(Cl)cc1,-3,
O=C1C=C(O)CC(c2ccc(Cl)c(Cl)c2)C1 (stereo unspecified),?,VCAM1 pot confirm=-1
CCOC(=O)c1ccc(Nc2c(CC)c(C)nc3ncnn23)cc1,?,VCAM1 pot confirm=-8
Cc1ccc2nc(SCC(=O)Nc3ccc4c(c3)OCCO4)[nH]c2c1,-10,
O=c1[nH]c2cc3c(cc2cc1C(c1nnnn1C1CCCCC1)N1CCSCC1)OCCO3 (stereo unspecified),6,
CCCSc1ncnc2c1oc1ccccc12,2,
COc1ccc(CN2CCN(S(=O)(=O)c3ccccc3)CC2)c(OC)c1,6,
CCOc1cc(N2CCOCC2)c(OCC)cc1NC(=O)CC12CC3CC(CC(C3)C1)C2,3,
COc1ccccc1N1CCN(C(=O)CSc2ccc3c(C)cc(C)nc3n2)CC1,-5,
O=C(COC(=O)CCS(=O)(=O)c1ccc(Cl)cc1)NC1CCCCC1,54*,VCAM1 pot confirm=-14
CCCC(C)NC(=O)c1cc(Cl)ccc1OC (stereo unspecified),2,
O=C(c1ccc(-n2cnnn2)cc1)N1CCCCC1,-2,
CCCCn1c(SCC(=O)c2ccc3c(c2)OCCO3)nnc1-c1ccco1,-2,
Cc1ccccc1-c1nc(Cc2ccccc2)no1,9,
CCOC(=O)C1CCCN(S(=O)(=O)c2ccc(F)c(C(=O)Nc3ccc(F)c(F)c3)c2)C1 (stereo unspecified),-1,
O=C(C1CCN(C2CC(=O)N(c3ccc(Cl)cc3)C2=O)CC1)N1CCOCC1 (stereo unspecified),7,
Cc1ccc(C2/C(=C(/O)c3ccc(OC(C)C)cc3)C(=O)C(=O)N2CCN2CCOCC2)cc1 (stereo unspecified),-5,
CC(C)(C)n1ncc(Oc2ccc(Oc3cnn(C(C)(C)C)c(=O)c3Cl)cc2)c(Cl)c1=O,2,
CCc1ccc(N/C(SCc2ccccc2C)=C(/C#N)C(=O)NCc2ccco2)cc1,-4,
COc1ccc(C(=O)c2ccc(N3CCN(C4CC(=O)NC4=O)CC3)cc2)cc1F (stereo unspecified),-7,
CNc1nc(SCc2ccccc2)nc(N2CCOCC2)n1,-9,
SMILES,VCAM1 TNFa pot,others
COc1ccc(CCNC(=O)NC23CC4CC(CC(C4)C2)C3)cc1OC,9,
Cc1ccc(NC(=O)CC2COc3ccccc3O2)cc1 (stereo unspecified),-1,
CCOC(=O)c1cnc2nc(COc3ccccc3)[nH]n2c1=O,-6,
CC1CCCN(CC(=O)Nc2ccc(S(=O)(=O)NC3CCCCC3)cc2)C1 (stereo unspecified),-7,
O=C(CSc1ccc2nnc(-c3ccccc3)n2n1)N1CCN(c2ccccc2)CC1,-8,
O=C1c2ccccc2-c2nc3ccccc3nc21,2,
CC(=O)c1cccc(N(CC(=O)O)S(C)(=O)=O)c1,0,
Nc1nnc(SCCOc2ccc(Br)cc2)s1,2,
Cc1nc(CS(=O)c2ccccc2)cc(N2CCOCC2)n1 (stereo unspecified),-16,
CCn1cc(C(=O)NCc2ccco2)c2cc(OC)c(OC)cc2c1=O,?,VCAM1 pot confirm=-10
CCOc1ccc(C=O)cc1CN1CCCCC1,-95,
N#Cc1ccccc1Sc1ccccc1C(=O)Nc1ccccc1,1,
CCC1=NC(c2ccccc2Cl)N(O)C1(C)C (stereo unspecified),-59,
O=C(N1CCOCC1)N1CCN(S(=O)(=O)N2CCOCC2)CC1,22,
Cc1nn(Cc2ccc(C(=O)N3c4ccc(F)cc4CCC3C)o2)c(C)c1Br (stereo unspecified),-1,
O=C(O)C1C2CCC(O2)C1C(=O)NCc1ccncc1 (stereo unspecified),1,
CCCCNC(=O)CN(c1cccc(Br)c1)S(C)(=O)=O,31,
O=C(O)C1CC=CCC1C(=O)N1CCCC1 (stereo unspecified),-82,
CC1OC(Nc2cccc3ccccc23)C(O)C(O)C1O (stereo unspecified),?,VCAM1 pot confirm=0
CCOC(=O)c1cc(CC)sc1NC(=O)Cc1ccccc1,35*,VCAM1 pot confirm=-9
Cc1cc(C(F)(F)F)nn1CC(=O)Nc1ccc(Br)c2cccnc12,-6,
COc1cccc(-c2nc(=S)c3c(n2CCCO)CCCC3)c1,18,
COc1ccc(CSc2nc3ccccc3[nH]2)cc1,-35,
N#CCCNC(=O)CCN1CCOCC1,-2,
Cn1ccnc1SCC(=O)Nc1ccc2ccccc2c1,32,
CCCc1nn(-c2ccccc2)c2c1C(c1cccs1)C(C#N)=C(N)O2 (stereo unspecified),8,
O=c1c(C=Nc2ccc(Cl)cc2)c[nH]n1-c1cccc(Cl)n1,2,
CN(c1cccc(NC(=O)CN(c2ccc(C34CC5CC(CC(C5)C3)C4)cc2)S(C)(=O)=O)c1)S(C)(=O)=O,1,
COCCNC(=O)C(c1cccs1)N(C(=O)Cn1nnc2ccccc21)c1ccc(OC)cc1 (stereo unspecified),-9,
